{
  "source": "PubChem BioAssay AID1851",
  "about": "(National Center for Advancing Translational Sciences (NCATS), 2009)",
  "note": "Values joined by “and” are separate entries in the source; they are usually repeats but may differ in a detail not shown here. Equal values may be shown once. The campaign covered roughly 16,000 compounds. About 5,700 (36%) were called active. Not shown: some 24% with an inconclusive outcome. Calls come from the whole dose curve; as a rule, active = well fitted curve in the direction sought with a large enough effect; inconclusive = small, poorly fitted or top-dose-only effect, or effect the other way; inactive = no such curve, though single readings can be large or run the other way. This is one part of the list. % is set by controls: 0 for no effect and ±100 for the full control effect.",
  "data": [
    {"target": "Cytochrome P450 1A2 (Homo sapiens) (UniProt P05177)", "sequence (P05177 whole entry, looked up)": "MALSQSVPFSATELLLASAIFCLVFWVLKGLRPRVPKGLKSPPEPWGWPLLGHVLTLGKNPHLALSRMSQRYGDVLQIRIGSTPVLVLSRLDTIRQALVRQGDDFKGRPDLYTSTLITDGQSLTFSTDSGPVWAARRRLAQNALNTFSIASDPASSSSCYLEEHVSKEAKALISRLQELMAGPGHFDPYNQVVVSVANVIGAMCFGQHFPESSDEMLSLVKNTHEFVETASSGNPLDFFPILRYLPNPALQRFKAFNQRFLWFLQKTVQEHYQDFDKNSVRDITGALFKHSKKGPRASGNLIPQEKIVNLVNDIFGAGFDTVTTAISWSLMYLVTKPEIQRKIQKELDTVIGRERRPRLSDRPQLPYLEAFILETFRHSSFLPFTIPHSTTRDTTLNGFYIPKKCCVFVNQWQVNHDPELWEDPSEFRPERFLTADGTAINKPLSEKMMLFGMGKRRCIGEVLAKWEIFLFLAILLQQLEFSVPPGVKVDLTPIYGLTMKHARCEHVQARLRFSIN", "assay": "Cytochrome panel assay with activity outcomes", "settings": "recombinant CYP, pro-luciferin dealkylation, luminescence, p450-cyp1a2; series mostly up to 57.1 µM", "values": [
      {"compound": "O=C(c1cccc(F)c1)N1CCC[C@@]2(CCN(c3ccccc3)C2)C1", "AC50": "inactive"},
      {"compound": "O=C(NNC(=S)Nc1ccccc1)C1CC1", "AC50": "inactive"},
      {"compound": "COc1ccccc1-c1cc(-n2ccnc2)ncn1", "AC50": "0.316 µM (active)"},
      {"compound": "CCCCNC(=O)[C@@H]1Cc2ccccc2N1C(=O)[C@H](N)CC", "AC50": "20 µM (active)"},
      {"compound": "O=C(COc1ccccc1-c1ccccc1)N/N=C/c1cccc2ccccc12", "AC50": "0.794 µM (active)"},
      {"compound": "CC(C)[C@@H](OCc1ccccc1)[C@H](C)/C=N\\O[C@@H](C)c1cn([C@H](CO)Cc2ccccc2)nn1", "activity, negative = inhibition": "-2.54% [at 11.4 µM] (inactive) and -7.97% [at 11.4 µM] (inactive)"},
      {"compound": "COC(=O)c1ccccc1NC(=O)c1cc2nc(C3CC3)cc(C(F)(F)F)n2n1", "AC50": "1.58 µM (active)"},
      {"compound": "COc1ccc(NC(=O)CN(C)S(=O)(=O)c2ccc(Cl)cc2)c([N+](=O)[O-])c1", "AC50": "inactive"},
      {"compound": "CN1CCC[C@@H](CC2c3ccccc3Sc3ccccc32)C1", "activity, negative = inhibition": "-4.29% [at 25.6 µM] (inactive)"},
      {"compound": "COCCNc1nc(-c2ccccc2C)nc2ccccc12", "AC50": "1.26 µM (active)"},
      {"compound": "Cn1cc(-c2nc3cncnc3n(CCN)c2=O)c2ccccc21", "AC50": "6.31 µM (active)"},
      {"compound": "O=C(NCCCN1CCC(Cc2ccccc2)CC1)C1CCN(S(=O)(=O)N2CCOCC2)CC1", "AC50": "inactive"},
      {"compound": "O=C(O)C1C2C=CC(C2)C1C(=O)N1CCN(C/C=C/c2ccccc2)CC1", "note": "(configuration not stated)", "AC50": "inactive"},
      {"compound": "CSc1ccc2nnc(-c3cccc(F)c3)n2n1", "AC50": "3.16 µM (active)"},
      {"compound": "Cc1noc(C)c1C(=O)N1CCC[C@@]2(CCN(Cc3cc(C(F)(F)F)cc(C(F)(F)F)c3)C2)C1", "AC50": "inactive"},
      {"compound": "COCCNc1nc(-c2ccccc2C(F)(F)F)nc2ccccc12", "AC50": "1.26 µM (active)"},
      {"compound": "O=C(CN(c1ccccc1)S(=O)(=O)c1ccccc1)NCCSCc1ccco1", "AC50": "inactive"},
      {"compound": "c1cncc(-c2ccc3ncnc(N4CCNCC4)c3c2)c1", "AC50": "1.26 µM (active)"},
      {"compound": "COc1cccc(NC(=O)c2cc(-c3cccnc3)nc3c(Cl)cccc23)c1", "AC50": "8.91 µM (active)"},
      {"compound": "C=CCSc1ncccc1C(=O)NCc1ccc(C)cc1", "AC50": "0.794 µM (active)"},
      {"compound": "O=S(=O)(N/N=C\\c1ccc2c(c1)OCO2)c1ccc(Cl)cc1", "AC50": "10 µM (active)"},
      {"compound": "COC(=O)c1cccc(NC(=O)Nc2ccc(Cl)c(Cl)c2)c1", "AC50": "8.91 µM (active)"},
      {"compound": "O=C1Cc2c([nH]c3ccc(Br)cc23)-c2ccccc2N1", "AC50": "0.158 µM (active)"},
      {"compound": "COc1ccc(NC(=O)N2CC3(CCN(C(=O)c4ccncc4)CC3)C2)cc1", "AC50": "inactive"},
      {"compound": "Cc1cc(C(C)(C)C)cc(C)c1CC1=NCCN1", "AC50": "inactive"},
      {"compound": "COCCNc1nc(-c2ccccc2OC)nc2ccccc12", "AC50": "0.794 µM (active)"},
      {"compound": "Cc1ccc(S(=O)(=O)NC(=O)Nc2ncn[nH]2)cc1", "activity, negative = inhibition": "-21.4% [at 2.29 µM] (inactive)"},
      {"compound": "Cc1noc(C)c1-c1nccc(NC2CC2)n1", "AC50": "0.1 µM (active)"},
      {"compound": "CN(C)C(=O)Oc1cccc([N+](C)(C)C)c1", "activity, negative = inhibition": "-8.88% [at 25.6 µM] (inactive)"},
      {"compound": "C[C@@H]1Cc2ccccc2N1NC(=O)c1ccc(Cl)c(S(N)=O)c1", "note": "(some centres not stated)", "AC50": "inactive"},
      {"compound": "NS(=O)(=O)c1cc(C(=O)O)c(O)c2ccccc12", "activity, negative = inhibition": "-19.2% [at 11.4 µM] (inactive)"},
      {"compound": "COc1ccccc1CN1CC2(CCN(C(=O)c3ccncc3)CC2)C1", "AC50": "inactive"},
      {"compound": "C=CCn1c(=O)c(C(=O)NCCN(CC)CC)c(O)c2ccccc21", "AC50": "1.41 µM (active)"},
      {"compound": "COCCn1c(=O)c(-c2ccc(Cl)cc2)nc2cnc(N(C)C)nc21", "AC50": "1 µM (active)"},
      {"compound": "COC(=O)c1sccc1NC(=O)CN(C)NS(=O)(=O)c1ccc(F)cc1", "AC50": "11.2 µM (active)"},
      {"compound": "C=CCNc1sc(C(=O)c2ccc(C)cc2)c(N)c1C#N", "AC50": "1.78 µM (active)"},
      {"compound": "NNC(=O)CNc1cccc(Br)c1", "AC50": "0.501 µM (active)"},
      {"compound": "COc1ccc(C(=O)NC(=S)NC(C)C)cc1Br", "AC50": "3.16 µM (active)"},
      {"compound": "O=C(NCCNc1ccc([N+](=O)[O-])cc1)c1ccccc1Br", "AC50": "inactive"},
      {"compound": "Cn1c(=O)c(-c2ccc(Cl)cc2)nc2cncnc21", "AC50": "0.0251 µM (active)"},
      {"compound": "O=C(NCc1ccccc1)c1ccc(S(=O)(=O)N2CCCc3ccccc32)cc1", "AC50": "inactive"},
      {"compound": "O=C(CN1CCN(S(=O)(=O)c2ccccc2)CC1)NC(=O)NCc1ccccc1", "AC50": "inactive"},
      {"compound": "CN1c2ccccc2Oc2c(c(=O)n(C)c(=O)n2C)C1c1cccc([N+](=O)[O-])c1", "note": "(configuration not stated)", "AC50": "inactive"},
      {"compound": "COc1ccc(C(C)=O)c(OC(=O)c2ccco2)c1", "AC50": "2 µM (active)"},
      {"compound": "Cc1ccc(C(C(=O)NCc2ccco2)N(C(=O)CNC(=O)c2cccs2)c2ccc(C)cc2)cc1", "note": "(configuration not stated)", "AC50": "inactive"},
      {"compound": "Cc1cc(NC(=O)C2CCCC2)n(-c2nc3ccccc3[nH]2)n1", "AC50": "2.82 µM (active)"},
      {"compound": "CCN(CC)C(=O)Cn1cnc([N+](=O)[O-])n1", "AC50": "inactive"},
      {"compound": "Cc1noc(C)c1-c1cc(NCc2ccccc2)ncn1", "AC50": "5.01 µM (active)"},
      {"compound": "COc1ccc2cc3[n+](cc2c1OC)CCc1cc2c(cc1-3)OCO2", "AC50": "5.01 µM (active)"},
      {"compound": "COc1ccc(O[C@H]2C=C[C@@H](c3ccccc3)O[C@H]2COC(=O)CC/C(C)=N\\O[C@@H](C)CN2CCCCc3nc(C)c(C)cc32)cc1", "activity, negative = inhibition": "-2.12% [at 11.4 µM] (inactive)"},
      {"compound": "O=C(Nc1nc2ccc(F)cc2s1)C1CCCO1", "note": "(configuration not stated)", "AC50": "4.47 µM (active)"},
      {"compound": "COc1cccc(/C=N/NC(=O)c2cc(-c3cccn3C)n[nH]2)c1", "AC50": "6.31 µM (active)"},
      {"compound": "CC(=NCCN1CCN(C(=S)Nc2ccccc2)CC1)C1=C(O)CC(C)(C)CC1=O", "AC50": "inactive"},
      {"compound": "Cc1cccc(C(=O)N2CCN(c3ccc([N+](=O)[O-])c(NCc4ccco4)c3)CC2)c1", "AC50": "inactive"},
      {"compound": "CC(=O)OC[C@@H]1O[C@@H](O/N=C2/C[C@@H](O)[C@@H](O)[C@@H]3[C@@H]4C(=O)N(C(C)(C)C)C(=O)[C@H]4CC[C@@H]23)[C@H](OC(C)=O)[C@H](OC(C)=O)[C@@H]1OC(C)=O", "activity, negative = inhibition": "-1.47% [at 11.4 µM] (inactive)"},
      {"compound": "COC(=O)N1CCC2(CC1)CN(C(=O)Nc1cccc(C#N)c1)C2", "AC50": "inactive"},
      {"compound": "COc1ccc(OC)c(C2CC(=O)C3=C(C2)NC(=O)CC3c2ccc(O)c(OC)c2)c1", "note": "(configuration not stated)", "AC50": "inactive"},
      {"compound": "Cc1ccc(OCC(=O)Nc2ccc(Cl)cc2)c(-n2nc3ccccc3n2)c1", "AC50": "3.55 µM (active)"},
      {"compound": "Cn1c(=O)c(-c2ccccc2)nc2cnc(N3CCOCC3)nc21", "AC50": "2 µM (active)"},
      {"compound": "COc1ccc(OC)c2[nH]c(=O)c(CCNS(=O)(=O)c3ccccc3)cc12", "AC50": "12.6 µM (active)"},
      {"compound": "CCn1c(SC)nnc1C1CCN(S(=O)(=O)c2ccc(OC)cc2)CC1", "AC50": "inactive"},
      {"compound": "COCCNc1nc(-c2ccccc2Cl)nc2ccccc12", "AC50": "0.126 µM (active)"}
    ]}
  ]
}
